Values joined by “and” are separate entries in the source; they are usually repeats but may differ in a detail not shown here. Equal entries are not always repeated. Active and inactive are the calls of the source.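 Rule for the calls, unless noted: active = compounds whose cell count with miR-34 switched on is under 0.7 times the count with it off; inactive = the rest.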

A short description of assay [1]: compounds altering viability of human ES cells (AID 493140; call rule not given here;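 note: cells exposed to compounds for four days before counting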). The note with it: human embryonic stem cell survival screen; stronger effect = higher value.
A short description of assay [2]: P. berghei load reduction in hepatocytes – cell-based, HepG2, luciferase luminescence, HepG2 viability, primary screen (AID 624349; in the data active = parasite load remaining mostly below about 12%, no sharp cut-off; inactive = mostly above about 10%;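 note: 100% = mean of DMSO negative control wells on the same plate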). Particulars: P. berghei liver stage in HepG2, luciferase luminescence, concentration not given here; parasite load remaining: stronger effect = lower value; viability: measured here: HepG2 viability without parasites.
A short description of assay [3]: Wnt pathway potentiators raising nuclear beta-catenin – imaging, WNT3A-conditioned medium, mouse C2C12, NPC library, primary screen (AID 1117326; in the data active = nuclear beta-catenin stimulation mostly above about 4.2%, no sharp cut-off; inactive = mostly below about 10%). The note with it: stronger effect = higher value.
A short description of assay [4]: stimulators of insulin release from INS-1E, primary screen, cell-based, 5 mM glucose, NPC library (AID 1117329;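 active = compound raises insulin release from rat beta cells at 5 mM glucose, no numeric limit stated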). Particulars: rat INS-1E insulin secretion, at 10 µM, stronger effect = higher value.
A short description of assay [5]: growth inhibition of GSK3B-pretreated HCT116 cells – cell-based, CellTiter-Glo, 0.2 to 20 µM (AID 1117336;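 active = compounds lowering colon cancer cell viability after pretreatment blocking the GSK3B kinase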). The note with it: HCT116 viability after GSK3B inhibitor, at 20 µM, stronger effect = higher value.
Assay [6] is described as follows: inhibition of endothelial tube formation, primary screen, imaging, VEGF stimulated, CD31 staining, tube area, NPC library (AID 1117340;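 active = compound that reduces growth-factor-driven endothelial tube area in a mixed cell culture, no cutoff stated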). The note with it: VEGF-stimulated ADSC/ECFC co-culture, at 10 µM, stronger effect = higher value.
Assay [7] is described as follows: GLP1 release stimulators, primary, NCI-H716, NPC library (AID 1117341;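 active = compound raises GLP1 secretion from the human gut endocrine cells, with no numeric limit stated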). Particulars: NCI-H716 cells, at 10 µM, stronger effect = higher value.
The nature of assay [8]: HCT116 colon cancer cell growth inhibition, primary screen, CellTiter-Glo luminescence, NPC library (AID 1117342;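 active = compounds that lower survival of HCT116 colon cancer cells in the luminescence readout, no numeric limit stated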). Particulars: at 20 µM (top of the series). For orientation: ATP-based viability assays read luminescence as a measure of living cells.
Assay [9] can be described thus: reduced SW480 viability measured with CellTiter-Glo, NPC library, primary (AID 1117343;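 active = compounds that lower viability of the colon cancer cells in the luminescence readout, with no numeric limit stated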). The note with it: CellTiter-Glo luminescence; at 20 µM (top of the series) unless noted.
The nature of assay [10]: NPC library primary testing for decreased DLD-1 cell viability via CellTiter-Glo (AID 1117346;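 active = compounds that lower survival of DLD-1 colon cancer cells in the luminescence readout, no cutoff given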). The note with it: DLD-1 viability, CellTiter-Glo luminescence; at 20 µM (top of the series).
Assay [11] in a line: EMT-state selective cytotoxicity in co-culture – imaging, PC-3E GFP, TEM4-18 mCherry, primary screen (AID 1345086;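 active = compounds killing one labelled cell type while sparing the other, by normalised counts and ratio limits, not self-fluorescent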;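 for all read-outs here: cells exposed to compound for 72 h before imaging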;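 for red/green cell ratio (normalised): normalised mesenchymal count divided by normalised epithelial count so high means epithelial killing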). Particulars: PC-3E GFP / TEM4-18 mCherry co-culture, imaging cell counts, at 1 µM; for red/green cell ratio (normalised): actives lie on both sides, counts scaled to control wells, 1 = unselective.
Assay [12] can be described thus: viability loss with induced miR-34 in A549 – imaging, A549 dox-inducible miR-34, nuclei and caspase counts, primary screen (AID 1347080). Particulars: A549 miR-34 inducible, Hoechst nuclei count, 48 h.
The nature of assay [13]: MELAS cybrid and Rieske KO viability enhancers – cell-based, MELAS cybrids, Rieske KO mouse fibroblasts, CellTiter-Glo, primary screen (AID 1508586;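 active = mean z-score across replicates of 1.96 or higher in either the MELAS or the Rieske mutant cell line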;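 note: z relative to plate mean and SD of compound and empty wells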). The note with it: low glucose.
The target of assay [14] is NAD(+) hydrolase SARM1 (Homo sapiens) (UniProt Q6SZW1). As to the kind of experiment: blocking NAD cleavage by SARM1 SAM-TIR – cell lysate, NAD-Glo luminescence (AID 1508614;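 active = compound whose remaining NAD level is above about 45 nM, limit read from the data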;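 note: higher remaining NAD means stronger inhibition of SARM1 NADase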). The note with it: SAM-TIR HEK293T lysate NADase, at 1 µM, stronger effect = higher value.
NAD(+) hydrolase SARM1 (Homo sapiens), sequence (Q6SZW1 whole entry, looked up): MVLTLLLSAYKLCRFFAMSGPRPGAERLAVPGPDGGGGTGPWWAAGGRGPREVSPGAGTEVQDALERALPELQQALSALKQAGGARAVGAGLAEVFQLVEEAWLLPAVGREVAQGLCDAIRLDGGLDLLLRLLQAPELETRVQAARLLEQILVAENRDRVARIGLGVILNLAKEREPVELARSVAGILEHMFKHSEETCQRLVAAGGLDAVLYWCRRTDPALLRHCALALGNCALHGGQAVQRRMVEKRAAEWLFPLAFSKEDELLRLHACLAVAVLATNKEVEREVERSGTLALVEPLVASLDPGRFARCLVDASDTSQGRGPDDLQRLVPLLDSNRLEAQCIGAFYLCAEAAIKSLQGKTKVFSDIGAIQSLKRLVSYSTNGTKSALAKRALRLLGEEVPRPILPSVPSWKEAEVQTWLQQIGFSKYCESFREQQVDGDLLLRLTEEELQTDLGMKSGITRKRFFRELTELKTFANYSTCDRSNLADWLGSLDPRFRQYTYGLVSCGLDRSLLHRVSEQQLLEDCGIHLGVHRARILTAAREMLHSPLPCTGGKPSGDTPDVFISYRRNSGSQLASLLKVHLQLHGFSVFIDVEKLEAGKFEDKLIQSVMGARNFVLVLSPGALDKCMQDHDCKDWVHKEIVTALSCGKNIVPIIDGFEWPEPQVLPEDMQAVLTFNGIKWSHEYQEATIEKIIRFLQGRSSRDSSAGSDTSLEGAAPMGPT
Setting [15] is: measured here: epithelial PC-3E GFP cell survival.
[16] abbreviates: measured here: mesenchymal TEM4-18 mCherry cell survival.
Where [17] appears, read: stronger effect = lower value, cell number ratio, induced over uninduced.
Setting [18] is: measured here: relative caspase fold change +Dox/-Dox.
Setting [19] is: measured here: total cells with miR-34 induction, stronger effect = lower value.
Where [20] appears, read: measured here: total cells without miR-34 induction.
Setting [21] is: MELAS cybrid survival, CellTiter-Glo 48 h, stronger effect = higher value.
[22] abbreviates: Rieske KO mouse fibroblast survival, CellTiter-Glo 72 h.

What is called viability is a read-out of living cells in per cent, often relative to untreated cells. As to `CC(C)(C)NCC(O)COc1cccc2c1CCC(=O)N2` (configuration not stated), the survival in assay [1] is 7.75 (inactive). Also, the parasite load remaining in [2] was 126% (inactive) and 79.2% (inactive). Further, the viability in assay [2] was 105% and 76.8%. Besides, the nuclear beta-catenin stimulation in assay [3] (at 10 µM) was 0.7% (inactive); in assay [3] (stimulation, at 2 µM), 1.8%. The insulin secretion stimulation in assay [4] was 1.4% (inactive). Besides, the viability decrease in [5] was -25.9% (inactive). Moreover, in assay [6], the tube area decrease is -2.9% (inactive). In [7], the GLP1 secretion stimulation is 1.2% (inactive). The inhibition of viability in assay [8] is -1.83% (inactive). Besides, the viability decrease (inhibition) is -26.6% (inactive) in assay [9] and -8.8% (inactive) in [10]. In addition, in [11], the red/green cell ratio (normalised) is 1.13 (inactive). Further, the normalised cell number in assay [11] (setting [15]) came out at 1.2; in assay [11] (setting [16]), 1.36. Moreover, the fold change in assay [12] (setting [17]) is 0.805 (inactive) and 0.903 (inactive); in assay [12] (setting [18]) it was 0.997 and 0.693. For the same compound, the cell count in assay [12] (setting [19]) was 8680 and 7910; in assay [12] (setting [20]), 10800 and 8760. The z-score in assay [13] (setting [21]) is -0.229 (inactive) and 0.6 (inactive); in [13] (setting [22]), -0.22 and -0.0871. In addition, the remaining NAD in assay [14] was 10 nM (inactive).

For the compound `Cc1cccc(C)c1NC(=O)CN1CCN(CCCC(c2ccc(F)cc2)c2ccc(F)cc2)CC1`, the survival in [1] was 2.42 (inactive). Further, the parasite load remaining in assay [2] is 135% (inactive) and 49% (inactive). In assay [2], the viability is 101% and 79.5%. Besides, the nuclear beta-catenin stimulation was 4.7% (inactive) in assay [3] (at 10 µM) and 1.2% in [3] (stimulation, at 2 µM). For the same compound, the insulin secretion stimulation in assay [4] was -1.1% (inactive). For the same compound, the viability decrease in assay [5] is 99.6% (active). Besides, in assay [6], the tube area decrease is 82.9% (active). The GLP1 secretion stimulation in [7] was -2.6% (inactive). The inhibition of viability in [8] is 99.7% (active). The viability decrease (inhibition) in [9] was 97.6% (active); in [10] it was 102% (active). Also, the red/green cell ratio (normalised) in assay [11] is 1.02 (inactive). Besides, the normalised cell number in assay [11] (setting [15]) turned out to be 1.1; in assay [11] (setting [16]), 1.13. For the same compound, the values for the fold change in assay [12] (setting [17]) and in [12] (setting [18]) were 0.884 (inactive) and 1.28, respectively. Further, the cell count in assay [12] (setting [19]) was 8280; in assay [12] (setting [20]), 9370. The z-score in assay [13] (setting [21]) was 0.335 (inactive); in [13] (setting [22]) it was 0.284.

For `Cc1ncc(CSSCc2cnc(C)c(O)c2CO)c(CO)c1O`, the nuclear beta-catenin stimulation in [3] (at 10 µM) was 0.2% (inactive); in [3] (stimulation, at 2 µM), -2.2%. Also, the insulin secretion stimulation in assay [4] is 1.7% (inactive). Besides, the viability decrease in assay [5] is 4.2% (inactive). For the same compound, in [6], the tube area decrease was -25.7% (inactive). The GLP1 secretion stimulation in assay [7] was 6.7% (inactive). In assay [8], the inhibition of viability was 14.3% (inactive). Besides, the viability decrease (inhibition) in assay [9] is 6.1% (inactive); in [10], 15.6% (inactive). In addition, the red/green cell ratio (normalised) in [11] was 0.89 (inactive). Further, the figures for the normalised cell number in assay [11] (setting [15]) and in assay [11] (setting [16]) were 1.03 and 0.92, respectively. The fold change in [12] (setting [17]) was 0.95 (inactive); in assay [12] (setting [18]), 0.868. Further, the values for the cell count in [12] (setting [19]) and in assay [12] (setting [20]) were 8920 and 9390, respectively. Also, the remaining NAD in [14] was 10 nM (inactive).

`CCCCC(CC)COc1ccc(-c2nc(-c3ccc(OC)cc3)nc(-c3ccc(OCC(CC)CCCC)cc3O)n2)c(O)c1` (configuration not stated): the nuclear beta-catenin stimulation in [3] (at 10 µM) is -1% (inactive); in assay [3] (stimulation, at 2 µM), 2%. Moreover, in assay [4], the insulin secretion stimulation was 0.7% (inactive). The viability decrease in [5] was 4.7% (inactive). Further, the tube area decrease in [6] is 2.9% (inactive). The GLP1 secretion stimulation in assay [7] is -2.3% (inactive). The inhibition of viability in assay [8] is -5.3% (inactive). The viability decrease (inhibition) was -1.3% (active) in assay [9] and -8.3% (inactive) in assay [10]. In assay [11], the red/green cell ratio (normalised) is 0.89 (inactive). Also, the values for the normalised cell number in assay [11] (setting [15]) and in assay [11] (setting [16]) were 1.25 and 1.12, respectively. Besides, the values for the fold change in [12] (setting [17]) and in assay [12] (setting [18]) were 0.959 (inactive) and 0.849, respectively. The cell count in [12] (setting [19]) worked out at 9430; in assay [12] (setting [20]), 9840. In assay [14], the remaining NAD is 10 nM (inactive).
